Experimental findings from PubChem BioAssay (Tox21) are described below.

Values joined by “and” are separate entries in the source; they are usually repeats but may differ in a detail not shown here. Equal entries are not always repeated. Records with an inconclusive call do not appear. Entries that show only a call come without a potency. The source holds several records for some structures; these can differ, active in one and inactive in another. Active and inactive are the calls of the source. The call rests on the fitted dose curve.
Potency means the concentration at half of the fitted maximal effect.

In this assay the target is Muscarinic acetylcholine receptor M1 (Homo sapiens) (UniProt P11229). The assay is described as follows: Cholinergic receptor muscarinic 1 (CHRM1) small molecule antagonists, cell-based qHTS assay (AID 1963588). Further: nearly all actives have a fitted effect of over 40% in size. The conditions noted are these: CHRM1-CHO antagonist mode, calcium flux fluorescence; series mostly up to 61.5 µM. The source says: National Center for Advancing Translational Sciences [NCATS]
Chain of Muscarinic acetylcholine receptor M1 (Homo sapiens) (P11229 whole entry, looked up): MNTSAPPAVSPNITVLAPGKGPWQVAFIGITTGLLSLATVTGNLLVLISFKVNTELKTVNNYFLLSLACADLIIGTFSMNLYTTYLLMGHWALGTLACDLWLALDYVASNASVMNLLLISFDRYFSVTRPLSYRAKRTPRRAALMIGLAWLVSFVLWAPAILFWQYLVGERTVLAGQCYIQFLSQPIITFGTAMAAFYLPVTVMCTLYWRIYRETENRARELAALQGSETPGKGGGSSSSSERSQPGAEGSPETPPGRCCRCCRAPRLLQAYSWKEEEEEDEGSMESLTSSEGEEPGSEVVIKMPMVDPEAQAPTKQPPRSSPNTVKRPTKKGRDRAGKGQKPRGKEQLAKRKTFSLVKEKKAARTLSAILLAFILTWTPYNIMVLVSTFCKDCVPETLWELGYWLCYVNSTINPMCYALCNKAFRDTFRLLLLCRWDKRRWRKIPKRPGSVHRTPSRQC
Division of Preclinical Innovation [DPI]
U.S. Environmental Protection Agency [EPA]
National Institutes of Environmental Health Sciences [NIEHS]
National Toxicology Program [NTP]
U.S. Food and Drug Administration [FDA]
The CHRM1 is a muscarinic receptor. This receptor plays a crucial role in learning and memory processes and has long been identified as a promising therapeutic target for the improvement of cognitive decline in Alzheimer's disease (AD). The CHRM1-CHO cell line stably expressing human muscarinic acetylcholine receptor M1 (CHRM1) can be used for screening agonists and antagonists of interactions between CHRM1 and its ligands. The CHRM1-CHO Calcium Flux Assay is a homogeneous fluorescence-based assay for detecting the intracellular calcium level using FDSS kinetic plate reader system.
Tox21 Assay Protocol Summary:
CHRM1-CHO cells were dispensed at 1000 cells/3uL/well in 1536-well black-clear bottom plates using a Multidrop Dispenser. After the assay plates were incubated at a 37 C/5% CO2 incubator for 18 h, 3 uL of Dye Loading Buffer was transferred to the assay plate by a Flying Reagent Dispenser. The assay plates were incubated at 37 C for 1h. For antagonist mode, 23 nL of compounds dissolved in DMSO, positive controls or DMSO only was transferred to the assay plate by a pin tool. After 5 min incubation at room temperature, 1.5 uL of acetylcholine at 50nM was added to each well. The fluorescence intensity in the plates was measured using FDSS 7000EX kinetic plate reader for 3 min at 1 sec intervals. Each test compound was measured at 15 concentrations in three independent runs.
In general terms: Quantitative high-throughput screening tests each substance at several concentrations.
For `OC[C@@H](O)[C@@H](O[C@@H]1O[C@H](CO)[C@H](O)[C@H](O)[C@H]1O)[C@H](O)[C@@H](O)CO`, the Potency result was “inactive”.

As to `O=C(O)c1ccc(S(=O)(=O)N(Cl)Cl)cc1`, the Potency entry was “inactive”.

`O=C(OCc1ccccc1)c1ccccc1`: the Potency entry was “inactive”.

On to `CN(C)Cc1cc(CN(C)C)c(O)c(CN(C)C)c1`, for which the Potency entry was “inactive”.

As for `CCNc1cccc(C)c1`, the Potency entry was “inactive”.

As for `CCCCCCCCCCCCc1ccccc1`, the Potency result is “inactive”.

As to `NCCNc1cccc2ccccc12`, the Potency result is “inactive”.

`CCCCNC(N)=O`: the Potency result is “inactive”.

On to `NCCCCCCN`, for which the Potency result was “inactive and 16.8 µM (active)”.

As to `O=C(CC(C(=O)OC1CCCCC1)S(=O)(=O)O)OC1CCCCC1` (stereo not given), the Potency entry was “inactive”.

On to `CC(=O)c1ccc(S(=O)(=O)NC(=O)NC2CCCCC2)cc1`, for which the Potency entry is “inactive”.

Turning to `Cc1ccc([N+](=O)[O-])cc1S(=O)(=O)O`, the Potency entry was “inactive”.

On to `CCCCC(CC)COC(=O)/C=C/c1ccc(OC)cc1` (stereo not given), for which the Potency entry is “inactive”.

In the case of `[Na+]`, the Potency entry was “inactive”.

For `O=C(O)CS`, the Potency result was “inactive”.

As for `CC(=O)CC/C=C(\C)CCC=C(C)C`, the Potency entry was “inactive”.

In the case of `CCOC(=O)CC(=O)OCC`, the Potency result was “inactive”.

Turning to `Cc1cc(Cc2ccc(N)c(C)c2)ccc1N`, the Potency entry was “inactive”.

For `CC(=O)Nc1ccccc1`, the Potency result was “inactive”.

For the molecule `CCN1CCCC1=O`, the Potency result was “inactive”.

As for `Cc1cccc(C(=O)O)c1`, the Potency result was “inactive”.

As for `C=CC(=O)OCCC(=O)O`, the Potency result was “inactive”.

Take `CN(C)CCOC(=O)COc1ccc(Cl)cc1`: the Potency result was “inactive”.

Consider `Cc1cc(C(C)(C)C)c(O)c(C(C)(C)C)c1`, for which the Potency entry is “inactive”.

For the molecule `OC[C@H]1O[C@H](O[C@]2(CCl)O[C@H](CCl)[C@@H](O)[C@@H]2O)[C@H](O)[C@@H](O)[C@H]1Cl`, the Potency entry was “inactive”.

Take `CCCCC(CC)COC(=O)C(C#N)=C(c1ccccc1)c1ccccc1` (stereo not given): the Potency result is “inactive”.

Turning to `c1cc(-c2ccncc2)ccn1`, the Potency result was “inactive”.

As to `CNC[C@H](O)[C@@H](O)[C@H](O)[C@H](O)CO`, the Potency entry is “inactive”.

`O=C(O)CCCCC(=O)O`: the Potency entry was “inactive”.

For `Cc1ncc([N+](=O)[O-])n1C`, the Potency entry is “inactive”.

As for `CCCCCCCC(=O)OCC(COC(=O)CCCCCCC)OC(=O)CCCCCCC`, the Potency result is “inactive”.

Turning to `CC1=CC(=O)CC(C)(C)C1`, the Potency result is “inactive”.

For the molecule `Oc1ccc(Cl)cc1Cc1cc(Cl)ccc1O`, the Potency result is “inactive”.

As for `O=C1O[C@H](CO)[C@@H](O)[C@H](O)[C@H]1O`, the Potency result was “inactive”.

In the case of `CCCCCCCCCCCCCC(=O)OC(C)C`, the Potency result was “inactive”.

With `O=NO`, the Potency result was “inactive”.

For the molecule `CC(=O)OC/C=C(\C)CCC=C(C)C`, the Potency result was “inactive”.

Regarding `CN(C)CCOC(C)(c1ccccc1)c1ccccn1` (stereo not given), the Potency was 18.8 µM (active) and 4.1 µM (active).

Turning to `CCOC(=O)NNc1nncc2ccccc12`, the Potency entry is “inactive”.

As to `CC(=O)CCc1ccccc1`, the Potency entry is “inactive”.
